Bioassay records from PubChem.
Rows were chosen to be rich in hits. Some 3.6% of all compounds tested hit in one or more screens of this group.
Pf apPOL inh = Pf-apPOL inhibitors, biochemical, fluorescence; inhibition, % at 10 µM; 210,000 tested, 0.25% active; AID 1794808, 2022; Recombinant Pf-apPOL, molecular beacon fluorescence, 1.5 h
mHTT-CaM PPI inh = mutant huntingtin-calmodulin interaction inhibitors – biochemical, AlphaScreen, primary screen. P42858. AlphaScreen His-mHTT/GST-CaM binding, luminescence. 190,000 tested, 3.6% active. inhibition, % at 15 µM. AID 1671202, 2021;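 further: 0% = both proteins with DMSO and 100% = one protein alone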
* hit, by the source's call; i = inactive; . = not tested or not shown; + = active, no number; ! = not active in a repeat. No stated cut-off is given here; in the data, active means inhibition above about 50%; inactive means the rest.

SMILES | Pf apPOL inh | mHTT-CaM PPI inh
Cc1cccc(C(=O)N2CCC(=O)N([C@H](COCc3ccc(Cl)cc3)Cc3ccccc3)CC2)c1 | -12 | 99*
O=C(c1ccc(F)c(Cl)c1)N1CCC(n2c(-c3ccco3)nc3cccnc32)C1 (configuration not stated) | -3 | 98*
CC1=Nc2ccccc2C1=Cc1c(O)n(-c2ccc(Cl)cc2)c(=O)[nH]c1=O | -2 | 15
Cc1c(NC(=O)c2cc([N+](=O)[O-])ccc2Cl)c(=O)n(-c2ccccc2)n1C | -1 | -1
COC(=O)C1CN(Cc2ccccc2)CCS(=O)(=O)N1Cc1ccccc1 (configuration not stated) | 2 | -6
N#C/C(=C\c1cccs1)c1nc(-c2cccs2)cs1 | -2 | -16
COc1ccc(C2CC(=O)C3=C(C2)Nc2ccccc2NC3c2cc(C)ccc2C)cc1 (configuration not stated) | 0 | 62*
O=C(CCN1C(=O)c2ccccc2S1(=O)=O)NCc1ccc2c(c1)OCO2 | 6 | 2
CC[C@H]1C(c2ccccc2)=NN(c2ccccc2)[C@@H]1CO | -6 | 12
O=Cc1ccccc1OCC(=O)Nc1ccccc1 | -6 | -6
CCCC(=O)Nc1nc2n(n1)C(c1ccccc1)C=C(c1ccccc1)N2 (configuration not stated) | 1 | 44
O=C1c2[nH]nc(-c3ccc(Cl)cc3)c2C(c2ccc([N+](=O)[O-])cc2)N1c1ccccn1 (configuration not stated) | -1 | 89*
CC(=O)N(C1=C(N2CCOCC2)C(=O)c2ccccc2C1=O)c1ccc(C(=O)O)cc1 | -12 | 18
CCOc1cccc2cc(-c3cc(=O)oc4cc(OCC(=O)OC(C)C)ccc34)c(=O)oc12 | -2 | 8
O=C(CSc1nc2[nH]ncc2c(=O)[nH]1)N1CCCc2ccccc21 | 0 | -6
Cc1ccccc1N1C(=O)NC(=O)/C(=C\c2cn(CC(=O)Nc3ccccc3)c3ccccc23)C1=O | 0 | 64*
CC1(C)C(C=C(Cl)Cl)C1C(=O)Nc1cccc([N+](=O)[O-])c1 (configuration not stated) | 1 | 72*!
N#Cc1ccc(C(=O)Nc2ccc(-c3nc4ncccc4o3)cc2)c(F)c1 | -1 | -2
O=C(Nc1ccc(Br)cc1F)C1CCCN(C(=O)c2ccccc2F)C1 (configuration not stated) | 1 | 32
N=C1NC(=O)/C(=C\c2ccc(-c3cccc(C(F)(F)F)c3)o2)S1 | -1 | 43
NC1=NC(=O)C(CC(=O)Nc2ccccc2)S1 (configuration not stated) | -5 | -8
CCOc1ccc(C=Nc2ccc(S(=O)(=O)Nc3ccccn3)cc2)cc1OCC | 6 | -1
C#CCOc1ccc(/C=N\n2cnnc2N/N=C/c2ccc(OCC#C)c(OC)c2)cc1OC | . | +
CC1CCN(c2nn(CC(=O)NC3CCc4ccccc43)c(=O)c3ccccc23)CC1 (configuration not stated) | 4 | 0
COc1cc(OC)c2ccc(=O)oc2c1C(CC(=O)N1CCCC1)c1ccc2c(c1)OCO2 (configuration not stated) | 4 | 36
SMILES | Pf apPOL inh | mHTT-CaM PPI inh
CC(=O)NS(=O)(=O)c1ccc(NC(=O)Cc2ccc(Br)cc2)cc1 | -1 | 4
O=S(=O)(c1cccn2cnnc12)N(Cc1cccc(F)c1)c1ccc(F)c(F)c1 | -4 | 41
CCCCC(=O)NC(c1ccccc1)c1ccc2cccnc2c1O (configuration not stated) | -2 | 100*
Cc1c(C(C)C)c(N2CCN(C)CC2)n2c(nc3ccccc32)c1C#N | -5 | -1
CCCc1cc(-c2[nH]ncc2-c2ccc3c(c2)OCCCO3)c(O)cc1OC | -7 | 76*
COc1nsc(SC)c1C(N)=O | . | -7
CC1CCCCN1S(=O)(=O)c1ccc(NC(=O)c2cc(F)c(F)cc2Cl)cc1 (configuration not stated) | -1 | -13
C=CCSc1nnc2c(n1)OC(c1cc3c(cc1[N+](=O)[O-])OCO3)Nc1ccccc1-2 (configuration not stated) | 0 | 93*
COc1cc(NC(=O)C2CCN(c3cc(C(=O)N4CCCC4)ccn3)CC2)cc(OC)c1 | 6 | 11
Clc1cccc(-c2cn3ccccc3n2)c1 | 0 | 4
Cc1ccc(C(=O)N2N=C(c3ccc(Br)cc3)CC2c2ccco2)cc1 (configuration not stated) | -3 | 78*
Cc1ccc(-n2nc(C)c3c2CC(c2ccco2)CC3=O)cc1 (configuration not stated) | 0 | -3
COc1cccc(-c2nc(C3CCN(C(=O)Cc4ccc(OC)cc4Cl)CC3)no2)c1 | -2 | -7
Cc1ccc(-c2nc3ccccn3c2NC(=O)C(C)Cl)cc1 (configuration not stated) | 2 | 8
Cc1cccc(C(=O)N2CCC(=O)N([C@H](COCc3ccccc3)Cc3ccccc3)CC2)c1 | -6 | 65*!
Cc1ccc(-n2c(N3CCCC(C(=O)NCC4CC4)C3)nc3ccsc3c2=O)cc1 (configuration not stated) | -3 | 25
CCOc1cccc2nnc(NC(=O)c3ccc(C(F)(F)F)cc3)n12 | 2 | 9
Cc1ccc(S(=O)(=O)N=C2C=C(N3CCOCC3)C(=O)c3ccccc32)cc1 | 1 | 84*
C[C@@H](c1ccccc1)N1C[C@H](COCc2ccccc2)Oc2cc(N3CC[C@@H](N(C)C)C3)ccc2S1(=O)=O | -5 | 100*
O=c1oc2cc3occ(-c4ccc(F)cc4)c3cc2c2c1CCCC2 | 3 | -3
O=C(SCc1cccc(C(F)(F)F)c1)c1ccc(Cl)c(Cl)c1 | 3 | .
CCCc1ccc(S(=O)(=O)N2CCC(Oc3ccc(-n4cnnn4)cc3)CC2)cc1 | -12 | 4
O=C(c1cc2sccc2n1Cc1ccccc1F)N1CCOCC1 | -4 | 6
Cc1ccc2[nH]c(=O)c(-c3nc(-c4cccc(F)c4)no3)c(O)c2c1 | -2 | -8
COc1ccccc1N1CCN(C/C=C/c2ccc(N(C)C)cc2)CC1 | -9 | 62*
SMILES | Pf apPOL inh | mHTT-CaM PPI inh
CCN(CC)c1ccc(N=C2C=CC(=O)c3ccccc32)c(C)c1 | 0 | .
Cc1ccc(N2CCC(NC(=O)c3n[nH]c4ccccc34)C2=O)cc1 (configuration not stated) | -2 | -6
COc1ccc(OC)c(CNc2sc3c(c2C(=O)Nc2cc(OC)ccc2OC)CCC3)c1 | -16 | 66*
C=CSc1sc(Cl)c(N2CCCC2)c1[N+](=O)[O-] | 6 | 75*
COc1ccccc1Nc1nc(-c2sc(N)nc2C)cs1 | -1 | 74*
CC(=O)c1ccc(NC(=O)COc2cc(C)nc(-c3ccc(Cl)cc3)n2)cc1 | -7 | 10
O=C(Cc1c[nH]c2ccccc12)N(Cc1cccs1)C1(C(=O)NC2CCCC2)CCCCC1 | -6 | 0
COc1ccc(CNS(=O)(=O)c2ccc3[nH]c4c(c3c2)CCCCC4)cc1 | -5 | 97*
O=C1OC(c2ccc(Cl)c([N+](=O)[O-])c2)=N/C1=C\c1ccccc1 | 4 | -4
O=S(=O)(c1cccn2cnnc12)N(Cc1cccc(F)c1)c1ccc(F)cc1 | 42 | 51*
CCOc1ccc2nc(SCC(=O)Nc3nc4cc(OC)ccc4s3)[nH]c2c1 | 3 | 6
Cc1ccc(CNC(=O)c2cc(NC(=O)C(C)C)cc3nc(C)ccc23)cc1 | 28 | 19
Cc1n[nH]c(C)c1Sc1ccccc1N=Cc1c(C)[nH]n(-c2ccccc2)c1=O | -4 | 88*
O=C(NC1CCCCC1)c1nn2c(c1Cl)NC(c1cccs1)CC2C(F)(F)F (configuration not stated) | -42 | 17
CCOc1ccccc1CN1CCc2nc(Nc3cc(OC)ccc3OC)ncc2C1 | -4 | 63*
Cc1ccc(CN2CCc3c(cc(C(=O)Nc4ccc(N5CCOCC5)cc4)n3C)C2)cc1 | 1 | 33
Cc1ccccc1OCC(=O)N1CCC2(CC1)NC(=O)N(Cc1ccc(Cl)cc1)C2=O | -5 | 14
O=C(c1cc(C2CC2)n(C2CCS(=O)(=O)C2)n1)N1CCN(c2cccc(Cl)c2)CC1 (configuration not stated) | -3 | 84*
COc1cccc(CNc2ccc3cn[nH]c3c2)c1OC | 10 | 54*
Cc1ccccc1-n1nc2c(c1NC(=O)c1ccc(Cl)cc1)CSC2 | -2 | 71*
CC1CC(C)CN(S(=O)(=O)N2CCCC(C(=O)NCCCN3CCN(C)CC3)C2)C1 (configuration not stated) | -13 | -11
CC(C)OCCCNC(=O)C1CCN(c2ccc(N3CCCCC3)nn2)CC1 | -7 | 11
